# Assay results: the supplement of paper PMC10849652
# The full data set covers some 7,900 targets. This sample favours those with a hit. About 0.6% of all pairs of compound and target were hits. Values without a mark were called inactive.
# Key:
# Experiment in all cases: log2 fold change, soluble protein after heating vs DMSO (PISA); higher = thermal stabilisation; K562 cells, 10 uM, 30 min; active = over 0.2 and 3.5 SD of the protein, either way, in both replicates (recomputed)
# bafetinib = compound: Cc1ccc(NC(=O)c2ccc(CN3CC[C@H](N(C)C)C3)c(C(F)(F)F)c2)cc1Nc1nccc(-c2cncnc2)n1 [bafetinib]
# Outline: (§1)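 Quantification of soluble protein used TMTpro 16plex LC-MS/MS, with channel sums equalised. Samples were the supernatant after 21,000xg for 90 min of pooled aliquots from K562 cells (2×10^6 cells/mL) treated with 10 μM compound for 30 min, heated for 3 min over 48°C-58°C, and extracted in PBS with 0.5% NP-40 at 4°C. Values, from duplicates, describe thermal stability against control samples on a log2 fold-change scale.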
# [1] = compound: Cc1cccc(CC(=O)N2CCc3c2ccc(-c2cn(C)c4ncnc(N)c24)c3F)n1
# Outline: as §1
# nilotinib = compound: Cc1cn(-c2cc(NC(=O)c3ccc(C)c(Nc4nccc(-c5cccnc5)n4)c3)cc(C(F)(F)F)c2)cn1 [nilotinib]
# Outline: as §1
# [2] = compound: Cc1nc(Nc2n[nH]c3c2CN(C(=O)N[C@H](CN(C)C)c2ccccc2)C3(C)C)c2sccc2n1
# Outline: as §1
# [3] = compound: Cc1ncc(-c2ccnc(Nc3ccc(S(C)(=O)=O)cc3)n2)n1C(C)C
# Outline: as §1
# [4] = compound: Cn1cc(-c2ccc3c(c2)CCN3C(=O)Cc2cccc(C(F)(F)F)c2)c2c(N)ncnc21
# Outline: as §1
# [5] = compound: Cn1cc(-c2ccc3nnc(C(F)(F)c4ccc5ncccc5c4)n3n2)cn1
# Outline: as §1
# tipifarnib = compound: Cn1cncc1[C@@](N)(c1ccc(Cl)cc1)c1ccc2c(c1)c(-c1cccc(Cl)c1)cc(=O)n2C [tipifarnib]
# Outline: as §1
# mubritinib = compound: FC(F)(F)c1ccc(/C=C/c2nc(COc3ccc(CCCCn4ccnn4)cc3)co2)cc1 [mubritinib]
# Outline: as §1
# dasatinib = compound: Cc1nc(Nc2ncc(C(=O)Nc3c(C)cccc3Cl)s2)cc(N2CCN(CCO)CC2)n1 [dasatinib]
# Outline: as §1
# UniProt O75438, sequence (O75438 whole entry, looked up): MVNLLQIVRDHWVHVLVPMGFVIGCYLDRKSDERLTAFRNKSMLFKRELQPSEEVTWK
# UniProt P30414, sequence (P30414 whole entry, looked up): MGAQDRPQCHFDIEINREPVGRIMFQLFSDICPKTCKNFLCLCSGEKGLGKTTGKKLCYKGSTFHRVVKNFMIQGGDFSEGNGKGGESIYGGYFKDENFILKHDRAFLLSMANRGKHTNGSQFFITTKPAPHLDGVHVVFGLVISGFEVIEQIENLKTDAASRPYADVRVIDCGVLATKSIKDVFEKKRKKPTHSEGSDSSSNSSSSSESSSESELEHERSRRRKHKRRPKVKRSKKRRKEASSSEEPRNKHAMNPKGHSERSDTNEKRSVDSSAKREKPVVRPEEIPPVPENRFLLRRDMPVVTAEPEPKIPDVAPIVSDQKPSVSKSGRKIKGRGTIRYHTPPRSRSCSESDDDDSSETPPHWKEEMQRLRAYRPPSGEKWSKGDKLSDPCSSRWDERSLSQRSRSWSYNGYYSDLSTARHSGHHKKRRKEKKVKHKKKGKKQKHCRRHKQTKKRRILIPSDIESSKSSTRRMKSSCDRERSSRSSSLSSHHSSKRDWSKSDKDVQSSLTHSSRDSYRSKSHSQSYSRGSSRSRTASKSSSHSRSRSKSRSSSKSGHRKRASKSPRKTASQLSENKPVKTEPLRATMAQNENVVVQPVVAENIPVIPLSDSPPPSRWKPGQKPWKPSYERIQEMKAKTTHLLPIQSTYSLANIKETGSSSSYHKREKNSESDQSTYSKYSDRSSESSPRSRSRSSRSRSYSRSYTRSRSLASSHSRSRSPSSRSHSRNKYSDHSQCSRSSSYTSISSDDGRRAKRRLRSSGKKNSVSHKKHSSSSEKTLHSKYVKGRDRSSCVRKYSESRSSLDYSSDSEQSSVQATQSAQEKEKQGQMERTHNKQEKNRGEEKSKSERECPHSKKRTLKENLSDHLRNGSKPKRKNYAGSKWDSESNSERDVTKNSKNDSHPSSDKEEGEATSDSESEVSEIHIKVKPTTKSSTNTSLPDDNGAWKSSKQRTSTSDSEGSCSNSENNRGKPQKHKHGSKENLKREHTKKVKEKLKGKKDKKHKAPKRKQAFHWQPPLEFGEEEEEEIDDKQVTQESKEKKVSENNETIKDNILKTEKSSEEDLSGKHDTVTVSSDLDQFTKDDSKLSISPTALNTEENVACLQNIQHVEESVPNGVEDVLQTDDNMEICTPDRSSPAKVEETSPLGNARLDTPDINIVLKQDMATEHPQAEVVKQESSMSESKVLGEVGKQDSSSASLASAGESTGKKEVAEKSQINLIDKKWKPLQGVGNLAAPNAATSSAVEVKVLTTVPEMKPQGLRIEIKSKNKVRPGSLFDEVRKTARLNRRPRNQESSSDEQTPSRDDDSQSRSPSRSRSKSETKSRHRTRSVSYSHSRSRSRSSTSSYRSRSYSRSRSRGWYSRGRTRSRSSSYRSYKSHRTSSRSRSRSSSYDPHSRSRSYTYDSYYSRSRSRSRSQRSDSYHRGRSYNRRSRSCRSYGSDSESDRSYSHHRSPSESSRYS
# UniProt Q9UHC9, sequence (Q9UHC9 whole entry, looked up): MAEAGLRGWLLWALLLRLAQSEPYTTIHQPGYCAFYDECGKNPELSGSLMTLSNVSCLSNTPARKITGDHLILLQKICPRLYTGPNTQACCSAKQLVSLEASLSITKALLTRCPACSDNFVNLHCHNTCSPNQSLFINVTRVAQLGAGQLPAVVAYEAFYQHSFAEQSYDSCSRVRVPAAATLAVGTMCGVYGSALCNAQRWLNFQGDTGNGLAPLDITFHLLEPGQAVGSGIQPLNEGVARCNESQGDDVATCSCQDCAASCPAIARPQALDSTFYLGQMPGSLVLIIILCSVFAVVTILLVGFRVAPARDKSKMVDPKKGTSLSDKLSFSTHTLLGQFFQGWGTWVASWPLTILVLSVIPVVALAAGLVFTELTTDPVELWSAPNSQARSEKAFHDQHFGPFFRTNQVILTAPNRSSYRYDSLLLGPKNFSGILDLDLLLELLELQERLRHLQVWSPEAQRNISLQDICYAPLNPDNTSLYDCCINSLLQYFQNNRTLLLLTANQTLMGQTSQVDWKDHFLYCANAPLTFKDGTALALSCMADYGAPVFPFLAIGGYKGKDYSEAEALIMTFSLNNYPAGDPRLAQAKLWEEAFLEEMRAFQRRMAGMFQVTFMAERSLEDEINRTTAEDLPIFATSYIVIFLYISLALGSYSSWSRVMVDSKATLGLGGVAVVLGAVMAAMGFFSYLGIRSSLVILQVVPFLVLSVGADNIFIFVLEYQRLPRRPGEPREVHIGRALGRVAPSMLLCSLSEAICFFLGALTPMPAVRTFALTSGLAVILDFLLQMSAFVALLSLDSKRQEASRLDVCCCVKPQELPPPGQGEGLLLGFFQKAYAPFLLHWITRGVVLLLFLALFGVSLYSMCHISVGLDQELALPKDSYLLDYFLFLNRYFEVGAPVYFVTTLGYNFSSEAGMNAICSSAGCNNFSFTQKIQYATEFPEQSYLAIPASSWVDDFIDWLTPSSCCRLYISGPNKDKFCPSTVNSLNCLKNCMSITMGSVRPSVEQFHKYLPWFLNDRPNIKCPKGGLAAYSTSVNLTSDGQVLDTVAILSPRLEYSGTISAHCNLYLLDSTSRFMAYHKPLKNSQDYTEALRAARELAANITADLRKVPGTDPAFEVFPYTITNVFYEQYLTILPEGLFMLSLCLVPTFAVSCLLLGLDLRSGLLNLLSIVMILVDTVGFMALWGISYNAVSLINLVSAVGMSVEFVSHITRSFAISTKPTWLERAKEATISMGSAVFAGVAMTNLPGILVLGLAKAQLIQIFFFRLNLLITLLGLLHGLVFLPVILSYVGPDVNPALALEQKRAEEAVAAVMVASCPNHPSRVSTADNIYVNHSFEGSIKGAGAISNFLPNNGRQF
# UniProt Q9HCD5, sequence (Q9HCD5 whole entry, looked up): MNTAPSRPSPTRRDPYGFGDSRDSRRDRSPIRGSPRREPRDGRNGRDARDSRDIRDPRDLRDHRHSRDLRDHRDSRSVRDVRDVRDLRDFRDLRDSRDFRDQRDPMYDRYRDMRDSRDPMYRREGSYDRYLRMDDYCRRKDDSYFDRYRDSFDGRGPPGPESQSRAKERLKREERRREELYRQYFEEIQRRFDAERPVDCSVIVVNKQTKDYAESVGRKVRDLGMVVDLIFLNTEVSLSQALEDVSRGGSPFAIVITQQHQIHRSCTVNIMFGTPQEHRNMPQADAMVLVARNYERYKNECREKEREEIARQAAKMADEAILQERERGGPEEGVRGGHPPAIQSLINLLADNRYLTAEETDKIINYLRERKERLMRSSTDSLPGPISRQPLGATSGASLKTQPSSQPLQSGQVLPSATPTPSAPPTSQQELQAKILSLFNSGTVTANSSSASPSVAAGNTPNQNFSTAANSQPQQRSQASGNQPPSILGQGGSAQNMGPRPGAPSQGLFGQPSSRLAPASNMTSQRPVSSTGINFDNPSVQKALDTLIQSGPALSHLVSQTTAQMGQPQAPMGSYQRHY
# UniProt O60361, sequence (O60361 whole entry, looked up): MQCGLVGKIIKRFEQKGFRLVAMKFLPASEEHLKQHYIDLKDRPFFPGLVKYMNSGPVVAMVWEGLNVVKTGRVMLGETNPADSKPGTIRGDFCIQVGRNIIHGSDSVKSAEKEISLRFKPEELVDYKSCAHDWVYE
# UniProt Q86TA1, sequence (Q86TA1 whole entry, looked up): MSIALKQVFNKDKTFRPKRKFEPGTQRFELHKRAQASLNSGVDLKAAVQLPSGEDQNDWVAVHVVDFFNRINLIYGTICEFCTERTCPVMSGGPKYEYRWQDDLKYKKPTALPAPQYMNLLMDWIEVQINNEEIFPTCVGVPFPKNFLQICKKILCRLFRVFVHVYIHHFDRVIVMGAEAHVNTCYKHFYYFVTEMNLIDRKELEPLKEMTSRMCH
# UniProt Q68DK7, sequence (Q68DK7 whole entry, looked up): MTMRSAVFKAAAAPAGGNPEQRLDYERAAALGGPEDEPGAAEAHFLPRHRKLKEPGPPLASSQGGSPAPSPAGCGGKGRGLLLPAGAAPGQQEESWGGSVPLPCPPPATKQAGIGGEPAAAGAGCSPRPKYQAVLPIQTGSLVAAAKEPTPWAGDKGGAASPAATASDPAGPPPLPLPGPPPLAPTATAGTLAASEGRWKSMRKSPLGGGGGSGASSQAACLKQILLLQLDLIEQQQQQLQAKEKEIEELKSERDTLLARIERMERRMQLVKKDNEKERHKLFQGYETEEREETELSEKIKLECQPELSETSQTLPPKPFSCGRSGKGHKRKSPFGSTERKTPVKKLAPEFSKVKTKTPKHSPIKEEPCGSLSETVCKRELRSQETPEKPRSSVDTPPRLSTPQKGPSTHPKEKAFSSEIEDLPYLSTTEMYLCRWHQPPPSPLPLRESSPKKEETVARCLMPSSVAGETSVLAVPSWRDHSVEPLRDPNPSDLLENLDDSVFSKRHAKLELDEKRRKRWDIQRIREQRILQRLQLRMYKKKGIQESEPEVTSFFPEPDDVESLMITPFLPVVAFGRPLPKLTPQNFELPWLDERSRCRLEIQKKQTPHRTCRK
# UniProt Q9BVC4, sequence (Q9BVC4 whole entry, looked up): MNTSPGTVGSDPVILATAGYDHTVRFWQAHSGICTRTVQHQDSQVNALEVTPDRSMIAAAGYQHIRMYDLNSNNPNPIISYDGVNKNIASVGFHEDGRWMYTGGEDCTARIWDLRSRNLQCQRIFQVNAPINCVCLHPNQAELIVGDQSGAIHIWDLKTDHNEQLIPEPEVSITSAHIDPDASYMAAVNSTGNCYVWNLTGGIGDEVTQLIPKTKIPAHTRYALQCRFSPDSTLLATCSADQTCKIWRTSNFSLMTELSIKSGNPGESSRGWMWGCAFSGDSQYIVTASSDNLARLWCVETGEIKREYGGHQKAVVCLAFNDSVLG
# UniProt P0C024, sequence (P0C024 whole entry, looked up): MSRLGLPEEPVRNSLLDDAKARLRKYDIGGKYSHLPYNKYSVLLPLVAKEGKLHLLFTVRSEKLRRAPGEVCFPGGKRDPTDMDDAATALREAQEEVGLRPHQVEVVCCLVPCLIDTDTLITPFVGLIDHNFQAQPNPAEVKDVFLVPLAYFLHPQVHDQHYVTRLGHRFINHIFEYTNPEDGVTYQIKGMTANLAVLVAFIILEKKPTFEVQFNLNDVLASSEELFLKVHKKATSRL
Target,log2 fold change (bafetinib),log2 fold change [1],log2 fold change (nilotinib),log2 fold change [2],log2 fold change [3],log2 fold change [4],log2 fold change [5],log2 fold change (tipifarnib),log2 fold change (mubritinib),log2 fold change (dasatinib)
MOB2 isoform 3 (UniProt Q70IA6),0.005,-0.039,-0.133,-1.47 (active),0.03,-0.069,0.056,0.013,-0.108,–
MRPS33 (UniProt Q9Y291),0.123,0.125,-0.129,0.064,-0.04,-0.033,0.028,-0.003,0.106,0.031
OSBPL8 (UniProt Q9BZF1),0.182,0.049,0.295,-0.086,-0.047,-0.225,-0.093,-0.117,0.108,0.066
MON1A (UniProt Q86VX9),-0.011,-0.112,-0.163,-0.056,0.138,–,-0.009,0.082,-0.012,0.017
MKRN2 (UniProt Q9H000),0.073,-0.194,-0.048,-0.062,0.066,-0.284,-0.099,-0.01,-0.142,-0.088
NCOR1 (UniProt O75376),-0.009,-0.056,0.182,-0.046,0.058,0.041,-0.049,0.103,0.041,-0.091
MRPS16 (UniProt Q9Y3D3),0.192,0.151,-0.187,0.009,-0.053,0.049,0.092,-0.094,0.16,–
NDUFB1 (UniProt O75438),-0.116,0.028,0.095,0.009,-0.028,0.004,–,0.038,0.022,–
NDUFB8 (UniProt O95169),-0.029,-0.002,0.015,0.027,-0.04,-0.08,0.154,0.071,0.027,0.056
NOSIP (UniProt Q9Y314),0.085,0.066,-0.11,-0.277,0.247,-0.063,-0.111,-0.128,-0.098,-0.229
NSMCE4A (UniProt Q9NXX6),-0.145,-0.144,0.189,-0.254,0.03,0.025,-0.131,0.026,0.552 (active),-0.051
NSDHL (UniProt Q15738),0.006,0.014,0.033,-0.021,0.001,0.11,0.133,0.029,0.164,0.054
NME2P1 (UniProt O60361),0.058,0.059,-0.236,-0.014,-0.107,-0.081,-0.013,-0.055,0.073,–
MSL1 (UniProt Q68DK7),-0.056,0.172,0.004,0.068,-0.042,–,-0.019,-0.065,0.148,0.014
NCOA7 (UniProt Q8NI08),-0.017,0.154,-0.044,-0.046,-0.039,0.085,0.004,-0.125,0.054,-0.144
OPHN1 (UniProt O60890),-0.035,-0.134,-0.088,0.051,0.093,0.028,0.099,–,0.035,-0.04
"NA, A0A494C071",-1.12 (active),-0.057,0.074,0.329,-0.439,0.001,–,–,0.094,0.029
MOB3B (UniProt Q86TA1),-0.023,0.034,-0.168,-0.397,0.032,0.222,–,0.01,0.109,–
NASP isoform 2 (UniProt P49321),–,–,–,–,–,–,–,–,-0.347,–
MSANTD2 (UniProt Q6P1R3),–,–,–,–,–,–,–,–,–,-0.042
OXR1 isoform 2 (UniProt Q8N573),–,-0.009,-0.028,-0.002,-0.094,0.15,0.099,-0.019,–,0

Target,log2 fold change (bafetinib),log2 fold change [1],log2 fold change (nilotinib),log2 fold change [2],log2 fold change [3],log2 fold change [4],log2 fold change [5],log2 fold change (tipifarnib),log2 fold change (mubritinib),log2 fold change (dasatinib)
MT-ND1 (UniProt P03886),-0.199,–,0.102,-0.079,-0.061,0.066,-0.036,0.633 (active),0.114,-0.149
NEK3 (UniProt P51956),–,-0.246,-0.026,-0.173,-0.037,0.101,-0.002,-0.088,-0.076,-0.055
NKTR (UniProt P30414),1.06,–,–,–,–,–,–,0.163,0.167,–
MPHOSPH8 isoform 2 (UniProt Q99549),–,–,–,–,–,-0.019,-0.116,0.01,0.031,-0.025
MYSM1 (UniProt Q5VVJ2),-0.138,–,–,–,–,–,0.18,–,–,–
NOLC1 isoform 3 (UniProt Q14978),–,–,–,–,–,-0.015,–,–,–,–
NRGN (UniProt Q92686),-0.199,-0.581,0.004,-0.199,-0.088,–,0.074,-0.055,–,–
NPC1L1 (UniProt Q9UHC9),-0.05,–,0.659,0.52,-0.384 (active),0.012,–,0.094,0.008,-0.117
"NA, A0A1W2PSA9",–,0.022,–,–,–,0.218,-0.118,–,–,0.289
MRPS26 (UniProt Q9BYN8),0.275,-0.003,–,–,–,0.007,0.135,-0.142,0.088,-0.031
NEU3 isoform 2 (UniProt Q9UQ49),–,–,–,–,–,–,–,0.044,–,–
NCOA5 (UniProt Q9HCD5),–,-0.04,-0.428,-0.92 (active),0.218,–,-0.203,0.164,–,-0.043
NAA11 (UniProt Q9BSU3),0,–,-0.093,0.015,-0.003,0.102,0.176,0.011,-0.081,0.059
NCK1 (UniProt P16333),0.062,–,-0.069,-0.421,0.046,-0.086,-0.044,0.008,-0.058,-0.138
MLST8 (UniProt Q9BVC4),0.005,–,-0.125,0.085,-0.059,0.028,–,-0.109,0.1,-0.152
OSBPL2 (UniProt Q9H1P3),–,–,–,–,–,0.37,–,-0.009,0.465,–
NIPSNAP2 (UniProt C9J7B1),-0.045,–,–,–,–,–,–,–,0.173,–
MITF (UniProt O75030),–,0.001,-0.071,-0.07,-0.047,–,–,–,0.084,–
MRM2 (UniProt Q9UI43),–,–,-0.069,-0.049,0.043,0.164,–,-0.011,–,-0.381
NUDT7 (UniProt P0C024),0.418,-0.122,0.093,0.006,-0.03,–,0.027,–,–,–
